{
  "source": "ChEMBL document CHEMBL4513135",
  "about": "“CO-ADD screening of IQOG CSIS (Spain) compounds”",
  "note": "Entries with a potency or affinity are not part of this list.",
  "data": [
    {"system": "Staphylococcus aureus", "conditions": "Concentration 32 ug.mL-1; ASSAY_TEST Inhibition of Bacterial Growth; detection method Absorption (OD600); MEDIA CAMHB; plate type 384well; NBS; CORNING #3640; time 18 hr", "units": {"Inhibition": "%"}, "values": [
      {"smiles": "N#Cc1cc(C#N)c(N2CCCCC2)nc1Cl", "Inhibition": 15.2},
      {"smiles": "CNC(=O)c1c(Cl)c2cc(OCc3ccccc3)ccc2n1C", "Inhibition": 21.87},
      {"smiles": "COc1nc2nc3c(c(N)c2cc1C#N)CCCC3", "Inhibition": 30.12},
      {"smiles": "N#CC1=C(Cl)Oc2ccc3ccccc3c2C1c1ccccc1", "note": "(stereo not drawn)", "Inhibition": 24.96},
      {"smiles": "OCc1cc2ccccc2[nH]1", "Inhibition": 39.41},
      {"smiles": "C#CCNc1ncccn1", "Inhibition": 40.44},
      {"smiles": "O=C1OC(c2ccccc2)=NC1=Cc1ccc(Cl)cc1", "Inhibition": 14.11},
      {"smiles": "CCCC(=O)NCc1c(-c2ccc(Cl)cc2)nc2ccccn12", "Inhibition": 11.89},
      {"smiles": "Cc1nc2c3c(C)nn(-c4ccccc4)c3ncn2n1", "Inhibition": 11.24},
      {"smiles": "Cc1ccc2nc(Cl)c(/C=N/NCc3ccccc3)cc2c1", "Inhibition": 26.2},
      {"smiles": "COc1ccccc1[C@H]1c2c(ccc3ccccc23)O/C(=N\\Br)[C@@]1(Br)C#N", "Inhibition": 33.19},
      {"smiles": "COc1ccc2c(c1)cc(CO)n2C", "Inhibition": 3.66},
      {"smiles": "CNCc1cc2cc(OC)ccc2n1C.Cl", "Inhibition": 10.42},
      {"smiles": "CCOC(=O)c1c[nH]c2ccc(OC)cc12", "Inhibition": 4.86},
      {"smiles": "N#Cc1cc(C#N)c(NCc2ccccc2)nc1N", "Inhibition": 27.12},
      {"smiles": "CC1(C)OC(=O)C(=Cc2ccc([N+](=O)[O-])cc2)C(=O)O1", "Inhibition": 28.78},
      {"smiles": "Nc1c2c(nc3c1C(c1ccc(O)cc1)c1c(ccc4ccccc14)O3)CCCC2", "note": "(stereo not drawn)", "Inhibition": 9.54},
      {"smiles": "CC(=O)C(=Cc1ccccc1)C(=O)O[C@H]1C[C@H](C)CC[C@H]1C(C)C", "Inhibition": 27.78},
      {"smiles": "CCOC(=O)/C(C#N)=C\\c1ccc([N+](=O)[O-])cc1", "Inhibition": 32.65},
      {"smiles": "Cc1nc2c3cnn(-c4ccccc4)c3nc(C)n2n1", "Inhibition": 14.43},
      {"smiles": "C/C(Cc1ccccc1)=N/NC(=O)c1c[nH]c2ccc(O)cc12", "Inhibition": 7.12},
      {"smiles": "Cc1ccc(C2c3c(nc4c(c3N)CCCC4)Oc3ccc4ccccc4c32)cc1", "note": "(stereo not drawn)", "Inhibition": 10.92},
      {"smiles": "N#Cc1cc2c(N)n[nH]c2nc1N", "Inhibition": 14.97},
      {"smiles": "Cl.ClCCCC1CCNCC1", "Inhibition": 28.57},
      {"smiles": "N#CC1(Br)C(=NBr)Oc2c(ccc3ccccc23)C1c1cccc([N+](=O)[O-])c1", "note": "(stereo not drawn)", "Inhibition": 34.66},
      {"smiles": "CN1C/C(=C\\Br)n2c1c(C#N)cc(C#N)c2=O", "Inhibition": 16.92},
      {"smiles": "COc1ccccc1-c1c(C#N)c(=O)oc2c1ccc1ccccc12", "Inhibition": 27.34},
      {"smiles": "CCOc1nc2nc3c(c(N)c2cc1C#N)CCCC3", "Inhibition": -2.29},
      {"smiles": "Cc1ccc(CNNC(=O)c2cc3ccccc3n2C)cc1", "Inhibition": -9.87},
      {"smiles": "COc1ccccc1C1C(C#N)=C(N)Oc2c1ccc1ccccc21", "note": "(stereo not drawn)", "Inhibition": 19.36},
      {"smiles": "Cc1ccc(CNNC(=O)c2c[nH]c3ccccc23)cc1", "Inhibition": -8.4},
      {"smiles": "Cc1cnc2ccc(Br)cn12", "Inhibition": 2.9},
      {"smiles": "O=c1oc2cc(O)ccc2cc1-c1ccccc1", "Inhibition": 10.2},
      {"smiles": "CC(=O)Oc1ccc(C=C2N=C(c3ccccc3)OC2=O)c(OC(C)=O)c1", "Inhibition": 7.39},
      {"smiles": "Cl.N#Cc1c(N)nc(NCCO)c(C#N)c1-c1ccccc1", "Inhibition": 32.81},
      {"smiles": "C#CCN(C)c1nc(N(C)CC#C)c(C#N)cc1C#N", "Inhibition": 20.85},
      {"smiles": "O=C(O)/C(=C\\c1ccccc1)NC(=O)c1ccccc1", "Inhibition": 14.68},
      {"smiles": "CC(C)(C)OC(=O)N[C@H]1CC[C@H](O)CC1", "Inhibition": 7.19},
      {"smiles": "CCOC(=O)c1cn(C)c2ccccc12", "Inhibition": 5.67}
    ]},
    {"system": "Escherichia coli", "conditions": "Concentration 32 ug.mL-1; ASSAY_TEST Inhibition of Bacterial Growth; detection method Absorption (OD600); MEDIA CAMHB; plate type 384well; NBS; CORNING #3640; time 18 hr", "units": {"Inhibition": "%"}, "values": [
      {"smiles": "N#Cc1cc(C#N)c(N2CCCCC2)nc1Cl", "Inhibition": 9.21},
      {"smiles": "CNC(=O)c1c(Cl)c2cc(OCc3ccccc3)ccc2n1C", "Inhibition": -12.2},
      {"smiles": "COc1nc2nc3c(c(N)c2cc1C#N)CCCC3", "Inhibition": -3.63},
      {"smiles": "N#CC1=C(Cl)Oc2ccc3ccccc3c2C1c1ccccc1", "note": "(stereo not drawn)", "Inhibition": 12.43},
      {"smiles": "OCc1cc2ccccc2[nH]1", "Inhibition": -0.49},
      {"smiles": "C#CCNc1ncccn1", "Inhibition": -0.02},
      {"smiles": "O=C1OC(c2ccccc2)=NC1=Cc1ccc(Cl)cc1", "Inhibition": 10.9},
      {"smiles": "CCCC(=O)NCc1c(-c2ccc(Cl)cc2)nc2ccccn12", "Inhibition": 8.99},
      {"smiles": "Cc1nc2c3c(C)nn(-c4ccccc4)c3ncn2n1", "Inhibition": 12.68},
      {"smiles": "Cc1ccc2nc(Cl)c(/C=N/NCc3ccccc3)cc2c1", "Inhibition": 22.89},
      {"smiles": "COc1ccccc1[C@H]1c2c(ccc3ccccc23)O/C(=N\\Br)[C@@]1(Br)C#N", "Inhibition": 14.2},
      {"smiles": "COc1ccc2c(c1)cc(CO)n2C", "Inhibition": 11.03},
      {"smiles": "CNCc1cc2cc(OC)ccc2n1C.Cl", "Inhibition": -0.77},
      {"smiles": "CCOC(=O)c1c[nH]c2ccc(OC)cc12", "Inhibition": 9.94},
      {"smiles": "N#Cc1cc(C#N)c(NCc2ccccc2)nc1N", "Inhibition": -14.28},
      {"smiles": "CC1(C)OC(=O)C(=Cc2ccc([N+](=O)[O-])cc2)C(=O)O1", "Inhibition": 10.5},
      {"smiles": "Nc1c2c(nc3c1C(c1ccc(O)cc1)c1c(ccc4ccccc14)O3)CCCC2", "note": "(stereo not drawn)", "Inhibition": 9.35},
      {"smiles": "CC(=O)C(=Cc1ccccc1)C(=O)O[C@H]1C[C@H](C)CC[C@H]1C(C)C", "Inhibition": 14.92},
      {"smiles": "CCOC(=O)/C(C#N)=C\\c1ccc([N+](=O)[O-])cc1", "Inhibition": 19.98},
      {"smiles": "Cc1nc2c3cnn(-c4ccccc4)c3nc(C)n2n1", "Inhibition": 10.35},
      {"smiles": "C/C(Cc1ccccc1)=N/NC(=O)c1c[nH]c2ccc(O)cc12", "Inhibition": 8.13},
      {"smiles": "Cc1ccc(C2c3c(nc4c(c3N)CCCC4)Oc3ccc4ccccc4c32)cc1", "note": "(stereo not drawn)", "Inhibition": -5.39},
      {"smiles": "N#Cc1cc2c(N)n[nH]c2nc1N", "Inhibition": 10.46},
      {"smiles": "Cl.ClCCCC1CCNCC1", "Inhibition": 19.24},
      {"smiles": "N#CC1(Br)C(=NBr)Oc2c(ccc3ccccc23)C1c1cccc([N+](=O)[O-])c1", "note": "(stereo not drawn)", "Inhibition": -14.11},
      {"smiles": "CN1C/C(=C\\Br)n2c1c(C#N)cc(C#N)c2=O", "Inhibition": -11.76},
      {"smiles": "COc1ccccc1-c1c(C#N)c(=O)oc2c1ccc1ccccc12", "Inhibition": 19.18},
      {"smiles": "CCOc1nc2nc3c(c(N)c2cc1C#N)CCCC3", "Inhibition": -2.83},
      {"smiles": "Cc1ccc(CNNC(=O)c2cc3ccccc3n2C)cc1", "Inhibition": -8.9},
      {"smiles": "COc1ccccc1C1C(C#N)=C(N)Oc2c1ccc1ccccc21", "note": "(stereo not drawn)", "Inhibition": -9.01},
      {"smiles": "Cc1ccc(CNNC(=O)c2c[nH]c3ccccc23)cc1", "Inhibition": -3.7},
      {"smiles": "Cc1cnc2ccc(Br)cn12", "Inhibition": 6.35},
      {"smiles": "O=c1oc2cc(O)ccc2cc1-c1ccccc1", "Inhibition": 2.31},
      {"smiles": "CC(=O)Oc1ccc(C=C2N=C(c3ccccc3)OC2=O)c(OC(C)=O)c1", "Inhibition": 7.35},
      {"smiles": "Cl.N#Cc1c(N)nc(NCCO)c(C#N)c1-c1ccccc1", "Inhibition": -7.39},
      {"smiles": "C#CCN(C)c1nc(N(C)CC#C)c(C#N)cc1C#N", "Inhibition": -13.82},
      {"smiles": "O=C(O)/C(=C\\c1ccccc1)NC(=O)c1ccccc1", "Inhibition": 10.16},
      {"smiles": "CC(C)(C)OC(=O)N[C@H]1CC[C@H](O)CC1", "Inhibition": -6.43},
      {"smiles": "CCOC(=O)c1cn(C)c2ccccc12", "Inhibition": 4.13}
    ]}
  ]
}
